Reference: ChEMBL document CHEMBL3988442, “University of Dundee, Small-Polar-MMV Screening Library” (2021)
About 13,000 (27%) of roughly 48,000 compounds showed an effect of 50% or more. This is one part of the list.

Test system: Wolbachia pipientis
Assay: Anti-Wolbachia Cell-Based Screen
Assay type: functional
Set-up: scale not given: in the data most compounds retested in dose-response had high values
Conditions: 5 µM

Row | SMILES | Percent Effect
1 | CCN(C)C[C@@H]1CN(C(=O)c2cc(C(F)(F)F)n[nH]2)C[C@@H]1CO | 95.2%
2 | O=S(=O)(c1cccnc1)N1C[C@@H]2CC[C@H](C1)N(Cc1ccccn1)C2 | 0.4176%
3 | O=C(c1nccc2ccccc12)N(Cc1ccco1)CC1CCCO1 (centres undefined) | 5.16%
4 | O=C(Nc1ccncc1)NC1CCN(c2ccccc2Cl)C1=O (centres undefined) | 1.637%
5 | CC(NC(=O)N(C)Cc1ccsc1)c1nncn1C (centres undefined) | -12.05%
6 | CCOC(=O)CC1CCCCN1C(=O)c1cnc(C)cn1 (centres undefined) | 6.285%
7 | c1ccc(CN2Cc3ccnn3CC(COCc3cccnc3)C2)nc1 (centres undefined) | -0.5546%
8 | Cc1csc(CN(C)C(C)C(=O)N2CCc3ccccc3C2)n1 (centres undefined) | 7.72%
9 | CCc1nc(C)c([C@H]2CN(C)C[C@@H]2C(=O)NCCc2cnccn2)[nH]1 | -9.925%
10 | O=C(O)CCCN1C[C@@H](c2ccccc2F)[C@@]2(CCCCC(=O)N2)C1 | 110%
11 | CN(Cc1cccs1)C(=O)c1ccc(N2CCOCC2)c(F)c1 | -5.296%
12 | COc1ccc(C(=O)N(Cc2cnn(C)c2)C(C)C)cc1OC(F)F | 110.3%
13 | Cc1cc(C(=O)N2CCc3nc(N4CCCC4)nc(C)c3CC2)c(C)o1 | 102.5%
14 | c1cncc(CN2CCC(c3n[nH]c(C4CC4)n3)CC2)c1 | 10.48%
15 | COCCC(C)NCc1ccccc1-n1ccnc1 (centres undefined) | -12.2%
16 | Cc1nnc2n1CCN(Cc1csc(COc3ccccc3)n1)C2 | 109.3%
17 | CC(C)NC(=O)N1CCC2(CC1)CCn1c(C3CC3)cnc12 | 5.233%
18 | CN1CCCc2sc(C(=O)NC3CC3)nc21 | -6.027%
19 | COC(=O)CC1c2cccnc2C(=O)N1Cc1ccccc1 (centres undefined) | 107.1%
20 | CS(=O)(=O)NCC(=O)NC1CCc2nccn2C1 (centres undefined) | 17.97%
21 | Cl.NCCNS(=O)(=O)Cc1ccc(Br)cc1 | -57.57%
22 | Cc1nc2ccnn2c(C)c1CCC(=O)N1CCN(C2CC2)CC1 | 0.559%
23 | Cc1ccoc1C(=O)N1CCCc2c(c(=O)n(C)n2C)C1 | -8.814%

Row | SMILES | Percent Effect
24 | COc1cccc(C(=O)N2CCCC2c2ncc3c(n2)CCN(C)C3)c1 (centres undefined) | 114.1%
25 | NC(=O)CN1CCN(S(=O)(=O)N2CCCC2c2ccco2)CC1 (centres undefined) | -1.711%
26 | CN(Cc1ncc[nH]1)CC1CCOc2ccccc2C1 (centres undefined) | 5.15%
27 | Cc1cc(-c2cnc(NC3CCCCC3)nc2-c2ccco2)on1 | 96.71%
28 | NC(=O)[C@@H]1Cc2ccccc2CN1S(=O)(=O)N1CCCCCC1 | 103%
29 | COCCO[C@H]1CCN(c2cc(OC)ncn2)[C@H]1Cc1cnn(C)c1 | -1.257%
30 | Cc1ccc(-c2cn(C3CCN(C(=O)[C@H]4CCCO4)CC3)nn2)cc1 | -12.17%
31 | CCc1cnc(CNC(=O)NCCCO)s1 | 97.97%
32 | Cc1ccc(OCCCNC(=O)NC(C)c2nncn2C)cc1 (centres undefined) | 6.672%
33 | c1cncc(N2CCOC3(CCCN(c4nncs4)C3)C2)c1 (centres undefined) | -20.57%
34 | CCCn1nc2c(cc1=O)CN(CC(=O)N(C)c1nccs1)CC2 | -22.84%
35 | CCNC(=O)N1CCC(c2ccccc2)C1 (centres undefined) | 124.1%
36 | Cc1cc(C(=O)Nc2ccc(CN3CCOCC3)cn2)n(C)n1 | -8.587%
37 | O=C(O)C(F)(F)F.O=C(O)C(F)(F)F.c1csc(CN2CCOCC3(CCN(C4CCOCC4)C3)C2)n1 (centres undefined) | 4.386%
38 | O=C(NC1CC1)[C@@H]1CN(Cc2ccc3c(c2)OCO3)C[C@H]2OCC[C@H]21.O=C(O)C(F)(F)F | -3.513%
39 | Cc1cccc(CC(=O)N2CCCC(c3n[nH]c4nccnc34)C2)c1 (centres undefined) | 102.4%
40 | CN1[C@H](Cn2cccn2)C[C@@H]2CN(Cc3cccs3)CC[C@@H]21.O=C(O)C(F)(F)F.O=C(O)C(F)(F)F.O=C(O)C(F)(F)F | 118%
41 | CC(C)(C)c1noc(CNc2ccccc2N2CCC(O)CC2)n1 | -3.978%
42 | CCOCC1CN(Cc2ccoc2)Cc2cn(CC3CC3)nc21 (centres undefined) | 25.6%
43 | CCc1cc(N2CCSCC2)n2nc(C)c(C)c2n1 | 8.974%
44 | Cc1nnc2n1CCN(CCOc1ccccc1)C2 | 2.68%
45 | Cc1cc(CN(C)C(=O)NCc2ccnc(SC(C)(C)C)c2)no1 | -6.174%
46 | Cc1noc(-c2ccc(N(C)Cc3ccncn3)nc2)n1 | -29.65%

Row | SMILES | Percent Effect
47 | Cc1nc(C)c(CCNC(Cc2ccncc2)C(F)(F)F)s1 (centres undefined) | 2.095%
48 | Cc1nnc2n1CCN(C(=O)CN1C(=O)CCCc3ccccc31)C2 | -14.77%
49 | Cc1nccn1-c1ccc(N2CCC(NC(C)CC(C)C)CC2)cc1 (centres undefined) | 16.66%
50 | O=C(O)C(F)(F)F.O=C(O)C(F)(F)F.O=C(O)C(F)(F)F.c1cnc(NCc2noc3c2CN(CCN2CCCC2)CC3)nc1 | -9.81%
51 | CCc1nc(C)c(C(=O)N2C[C@H]3CC[C@@H]2CN(S(=O)(=O)N(C)C)C3)s1 | 8.94%
52 | CC(C)C(=O)Nc1ccc2c(c1)ncn2CC(=O)NCCN(C)C | 87.82%
53 | CCOCc1nc(N2CCCC2)sc1C(=O)NCc1ccco1 | 113.4%
54 | N#CCC(=O)NCc1nnc2n1CCN(Cc1cccs1)C2 | 6.584%
55 | CC(C)COC1CCN(C(=O)c2cc3ccccc3c(=O)[nH]2)CC1 | -14.3%
56 | Cc1ccc(NC2CCN(C(=O)c3n[nH]c4ccccc34)CC2)nn1 | -3.019%
57 | CC1c2ncc(CN3CCN(C)CC3)n2CCN1CC1CC1.O=C(O)C(F)(F)F.O=C(O)C(F)(F)F.O=C(O)C(F)(F)F (centres undefined) | -5.269%
58 | Cc1nc(-c2ccccc2)ccc1C(=O)N1CCn2c(C)nnc2C1 | -4.566%
59 | Cc1noc(-c2cnc(NCC3CCCO3)nc2-c2ccco2)c1C (centres undefined) | 115.5%
60 | O=S(=O)(Cc1ccccc1)NCC1CCCN(Cc2cccs2)C1 (centres undefined) | -20.75%
61 | CCc1cc(C(=O)N2CCCn3nc(CCC(=O)O)cc3C2)cs1 | -7.139%
62 | Cc1nc2c(c(NCC(c3ccccc3C)N(C)C)n1)CCNC2 (centres undefined) | 96.84%
63 | Cc1nnc(CCNC(=O)C2CC(=O)N(C(C)(C)C)C2)s1 (centres undefined) | -24.96%
64 | Cc1nc2c(c(C)c1CC(=O)NCc1cccs1)c(=O)[nH]n2C | 165.2%
65 | CCN(CC)CCNC(=O)c1cnc(C(C)(C)C)s1 | -7.701%
66 | O=C(c1cc2c([nH]c1=O)CCC2)N1CCCC1c1ccccc1 (centres undefined) | -12.47%
67 | Cc1cccn2c(CNC(C)CCn3cccn3)cnc12 (centres undefined) | -12.69%
68 | COc1ccc(CN2C[C@@H]3COC[C@@H](N4CCN(C)CC4)[C@@H]3C2)cc1.O=C(O)C(F)(F)F.O=C(O)C(F)(F)F.O=C(O)C(F)(F)F | 13.92%
69 | Cc1csc(C(Cc2ccsc2)NC(=O)c2cc(=O)n(C)c(=O)n2C)n1 (centres undefined) | 142.4%
